Records with an inconclusive call do not appear. Activity calls are given as the source filed them. Calls come from the whole dose curve; as a rule, active = well fitted curve in the direction sought with a large enough effect; inconclusive = small, poorly fitted or top-dose-only effect, or another doubt; inactive = no such curve, though single readings can be large; an effect the other way counts as inactive or inconclusive. Positions of bridges follow the written chain, without caps; N, C: chain ends. Non-standard residues stand in square brackets, D forms with d. Residues, ends and D or L forms follow the SMILES beside them. ξ: configuration not given here. *: point of attachment. Octanoyl(6-Me) = CCC(C)CCCCC(=O)*; ξThr(3R) = C[C@@H](O)C(N)C(=O)O; dDab = NCC[C@@H](N)C(=O)O; Dab = NCC[C@H](N)C(=O)O
How the values were obtained:
[1] = tested on: HACAT; assay: qHTS assay to identify novel small-molecules to repurpose for Merkel cell carcinoma treatment (AID 1296009); conditions: MCC and control cell lines, CellTiter-Glo viability, 72 h; at 44.8 µM (top of the series) unless noted; note: nearly all actives have a fitted effect of over 60% in size; note: potency is the fitted concentration of half-maximal effect
Summary of the method: (§1)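 Cells exposed to NPC (8-point) and MIPE (11-point) compound dilutions for 72 hr at 37 degree celsius; viability read by CellTiter-Glo luminescence, normalized to no-cell and DMSO in-plate controls.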

[2] = tested on: MCC-13; assay: as above; conditions: MCC and control cell lines, CellTiter-Glo viability, 72 h; series mostly up to 46 µM
Summary of the method: as §1

[3] = tested on: MCC-26; assay: as above; conditions: MCC and control cell lines, CellTiter-Glo viability, 72 h; series mostly up to 46 µM
Summary of the method: as §1

[4] = tested on: MKL-1; assay: as above; conditions: MCC and control cell lines, CellTiter-Glo viability, 72 h; series mostly up to 46 µM
Summary of the method: as §1

[5] = tested on: UISO; assay: as above; conditions: MCC and control cell lines, CellTiter-Glo viability, 72 h; series mostly up to 46 µM
Summary of the method: as §1

[6] = tested on: WaGa; assay: as above; conditions: MCC and control cell lines, CellTiter-Glo viability, 72 h; series mostly up to 46 µM
Summary of the method: as §1

[7] = tested on: MKL-2; assay: as above; conditions: MCC and control cell lines, CellTiter-Glo viability, 72 h; series mostly up to 46 µM
Summary of the method: as §1

[8] = tested on: NIH3T3; assay: as above; conditions: MCC and control cell lines, CellTiter-Glo viability, 72 h; at 44.8 µM (top of the series) unless noted
Summary of the method: as §1

[9] = tested on: C33A; assay: Primary qHTS to identify gynecologic anti-cancer compounds using libraries of approved drugs and bioactive compounds (AID 1345084); conditions: Gynecologic cancer cell panel viability, ATPlite luminescence, 48 h; series mostly up to 57.5 µM; note: nearly all actives have a fitted effect of over 55% in size
Summary of the method: (§2)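 Cells, 1,000 per well, were allowed to settle for 16 h at 37 C before compound addition. Five concentrations were tested for 48 h, and viability was read by ATPlite luminescence after 15 min at room temperature.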

[10] = tested on: CASKI; assay: as above; conditions: Gynecologic cancer cell panel viability, ATPlite luminescence, 48 h; series mostly up to 57.5 µM
Summary of the method: as §2

[11] = tested on: Es-2; assay: as above; conditions: Gynecologic cancer cell panel viability, ATPlite luminescence, 48 h; series mostly up to 57.5 µM
Summary of the method: as §2

[12] = tested on: HeLa; assay: as above; conditions: Gynecologic cancer cell panel viability, ATPlite luminescence, 48 h; series mostly up to 57.5 µM
Summary of the method: as §2

[13] = tested on: Hek293T; assay: as above; conditions: Gynecologic cancer cell panel viability, ATPlite luminescence, 48 h, control line for the selectivity index; series mostly up to 57.5 µM
Summary of the method: as §2

[14] = tested on: JEG-3; assay: as above; conditions: Gynecologic cancer cell panel viability, ATPlite luminescence, 48 h; series mostly up to 57.5 µM
Summary of the method: as §2

[15] = tested on: OV90; assay: as above; conditions: Gynecologic cancer cell panel viability, ATPlite luminescence, 48 h; series mostly up to 57.5 µM
Summary of the method: as §2

[16] = tested on: PA-1; assay: as above; conditions: Gynecologic cancer cell panel viability, ATPlite luminescence, 48 h; series mostly up to 57.5 µM
Summary of the method: as §2

[17] = tested on: SKOV3; assay: as above; conditions: Gynecologic cancer cell panel viability, ATPlite luminescence, 48 h; series mostly up to 57.5 µM
Summary of the method: as §2

[18] = tested on: Tov-21-G; assay: as above; conditions: Gynecologic cancer cell panel viability, ATPlite luminescence, 48 h; series mostly up to 57.5 µM
Summary of the method: as §2

[19] = tested on: Tov112D; assay: as above; conditions: Gynecologic cancer cell panel viability, ATPlite luminescence, 48 h; series mostly up to 57.5 µM
Summary of the method: as §2

[20] = tested on: HEK293T; assay: qHTS assay to identify novel small-molecules to repurpose for Merkel cell carcinoma treatment (AID 1296009); conditions: MCC and control cell lines, CellTiter-Glo viability, 72 h; series mostly up to 44.8 µM; note: nearly all actives have a fitted effect of over 60% in size; note: potency is the fitted concentration of half-maximal effect
Summary of the method: as §1

Measured: Potency

O=C(O)CCCCC(CCSCc1ccccc1)SCc1ccccc1 (configuration not stated)
inactive: [1] | [2] | [3] | [4] | [5]
active: [6] 13.2 µM

COc1cc(C)c(C=CC(C)=CC=CC(C)=CC(=O)O)c(C)c1C
inactive: [1] | [2] | [3] | [4] | [5] | [6]

NC(=O)c1cccc(-c2cccc(OC(=O)NC3CCCCC3)c2)c1
inactive: [1] | [2] | [4] | [7] | [8] | [5] | [6]

CCCCCCCCCCCC(CC1OC(=O)C1CCCCCC)OC(=O)C(CC(C)C)NC=O (configuration not stated)
inactive: [1] | [2] | [3] | [4] | [5] | [6]

CC(=O)O[C@]1(C(C)=O)CC[C@H]2[C@@H]3C=C(C)C4=CC(=O)CC[C@]4(C)[C@@H]3CC[C@@]21C
active: [4] 3.32 µM | [7] 2.35 µM | [6] 1.87 µM
inactive: [1] inactive; activator | [2] | [3]

CC(=CC(=O)Nc1ccccc1C(=O)O)c1ccc2ccccc2c1
inactive: [1] | [2] | [3] | [4] | [7] | [5] | [6]

CC(=O)N1CCN(c2ccc(OCc3nn(C)c(C)c3-c3cccc4c(CCCOc5cccc6ccccc56)c(C(=O)O)n(Cc5cccnc5)c34)cc2)CC1
active: [3] 16.6 µM | [4] 3.32 µM | [7] 0.296 µM | [5] 1.18 µM | [6] 0.0833 µM
inactive: [1] | [2]

c1ccc2c(Oc3nc(Nc4ccc(N5CCOCC5)cc4)c4ncn(C5CCCCC5)c4n3)cccc2c1
inactive: [1] | [2] | [3] | [4] | [7] | [5] | [6] | [9] | [10] | [11] | [12] | [13] | [14] | [15] | [16] | [17] | [18] | [19]

CC(=O)NC(CS)C(=O)O (configuration not stated)
inactive: [1] | [2] | [3] | [4] | [7] | [5] | [6]

CN1[C@H]2CC(OC(=O)[C@@H](CO)c3ccccc3)C[C@H]1[C@H]1O[C@H]12 (some centres not stated)
inactive: [1] inactive [at 17.4 µM] | [2] | [3] | [4] | [7] | [5] | [6]

NC1=N[C@H]2[C@H](CS[C@H]2CCCCC(=O)O)N1
inactive: [1] inactive [at 17.4 µM] | [2] | [3] | [4] | [7] | [5] | [6]

O=c1c(O)c(-c2ccc(O)c(O)c2)oc2cc(O)ccc12
inactive: [1] | [2] | [4] | [7]

CN(C)CC(=O)N1CCC(c2ccc(NC(=O)c3ncc(C#N)[nH]3)c(C3=CCCCC3)c2)CC1
inactive: [1] | [2] | [3] | [7] | [5] | [9] | [10] | [11] | [12] | [13] | [14] | [15] | [17] | [18]

Cc1coc2c1C(=O)C(=O)c1c-2ccc2c(C)cccc12
inactive: [1] | [2] | [3] | [4] | [7] | [6] | [10] | [11] | [12] | [13] | [15] | [18]

NC[C@H]1O[C@H](O[C@H]2[C@@H](O)[C@@H](O[C@H]3O[C@H](CO)[C@@H](O)[C@H](N)[C@@H]3O)[C@H](N)C[C@@H]2N)[C@H](N)C[C@H]1O
inactive: [1] | [2] | [3] | [4] | [7] | [5] | [6]

CN[C@H](CC(C)C)C(=O)N[C@H]1C(=O)N[C@@H](CC(N)=O)C(=O)N[C@@H]2C(=O)N[C@H]3C(=O)N[C@H](C(=O)N[C@H](C(=O)O)c4cc(O)cc(O)c4-c4cc3ccc4O)[C@H](O)c3ccc(c(Cl)c3)Oc3cc2cc(c3O[C@@H]2O[C@H](CO)[C@@H](O)[C@H](O)[C@@H]2O[C@H]2C[C@](C)(N)[C@H](O)[C@H](C)O2)Oc2ccc(cc2Cl)[C@H]1O
inactive: [1] | [2] | [3] | [4] | [7] | [5] | [6]

CC(N[C@H]1CCCC[C@H]1NC(=O)c1ccc(Cl)cc1)c1cccc2ccccc12 (some centres not stated)
active: [7] 0.418 µM
inactive: [1] | [2] | [3] | [5]

CC(C)N(CC[C@H](c1ccccc1)c1cc(CO)ccc1O)C(C)C
inactive: [2] | [3] | [4] | [7] | [8] | [5] | [6]

CCC(C)CCCCC(=O)N[C@@H](CCN)C(=O)NC(C(=O)N[C@H](CCN)C(=O)N[C@@H]1CCNC(=O)C([C@@H](C)O)NC(=O)[C@@H](CCN)NC(=O)[C@@H](CCN)NC(=O)[C@@H](CC(C)C)NC(=O)[C@H](Cc2ccccc2)NC(=O)[C@H](CCN)NC1=O)[C@@H](C)O (stereo partly drawn) ({Octanoyl(6-Me)}-[Dab][ξThr(3R)][dDab][dDab][Dab]F[dL][dDab][dDab][ξThr(3R)]; lactam 4-C)
inactive: [20] | [2] | [3] | [4] | [7] | [8] | [5] | [6]

CON=C(C(=O)N[C@@H]1C(=O)N2C(C(=O)O)=C(CSC(=O)c3ccco3)CS[C@H]12)c1csc(N)n1
inactive: [20] | [2] | [3] | [4] | [7] | [6]

CCCNC(=O)[C@H]1O[C@H]1C(=O)N[C@H](C(=O)N1CCC[C@@H]1C(=O)OC)C(C)CC (some centres not stated)
active: [2] 20.9 µM | [4] 5.26 µM | [7] 3.32 µM | [5] 18.7 µM | [6] 8.33 µM
inactive: [1]

COC(=O)[C@H](CCCN=C(N)N)NS(=O)(=O)c1ccc(C)cc1
inactive: [20] | [2] | [3] | [4] | [7] | [5] | [6]
